# Results taken from PubChem BioAssay AID1851 (National Center for Advancing Translational Sciences (NCATS), 2009).
# Out of some 16,000 compounds screened, about 2,600 (16%) were called active. Not shown: some 20% with an inconclusive outcome. The list is a sample of the results. A number with no mark means an inactive call. The call rests on the fitted dose curve; in most records, active means well fitted curve in the direction sought with a large enough effect; inconclusive means small, poorly fitted or top-dose-only effect, or effect the other way; inactive means no such curve, though single readings can be large or run the other way.
# Biological target: Cytochrome P450 2D6 (Homo sapiens) (UniProt P10635)
# Sequence (P10635 whole entry, looked up): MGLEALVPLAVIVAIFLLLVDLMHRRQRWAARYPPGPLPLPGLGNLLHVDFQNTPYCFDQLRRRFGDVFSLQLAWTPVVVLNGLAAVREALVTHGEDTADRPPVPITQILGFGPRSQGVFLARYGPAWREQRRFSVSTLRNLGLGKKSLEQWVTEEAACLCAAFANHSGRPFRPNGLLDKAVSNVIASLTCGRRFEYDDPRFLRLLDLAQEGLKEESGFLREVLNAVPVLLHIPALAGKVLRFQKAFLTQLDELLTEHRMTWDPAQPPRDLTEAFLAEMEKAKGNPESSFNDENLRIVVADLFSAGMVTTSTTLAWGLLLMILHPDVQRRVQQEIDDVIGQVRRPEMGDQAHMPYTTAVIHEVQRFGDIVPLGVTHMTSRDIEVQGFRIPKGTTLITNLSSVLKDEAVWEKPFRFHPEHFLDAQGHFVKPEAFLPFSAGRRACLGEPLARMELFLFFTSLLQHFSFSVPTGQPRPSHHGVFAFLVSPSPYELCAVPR
# Test: Cytochrome panel assay with activity outcomes
# Details: recombinant CYP, pro-luciferin dealkylation, luminescence, p450-cyp2d6; series mostly up to 57.1 µM; activity, negative = inhibition: at the top concentration
# On the % scale 0 is the no-effect control and ±100 the full control effect.
Compound,"activity, negative = inhibition",AC50
O=C(CCNC(=O)Cn1ccc2ccccc2c1=O)NCCCN1CCN(c2ccc(F)cc2)CC1,,10 µM (active)
Cc1nc(-c2c(C(F)(F)F)noc2-c2ccc(O)cc2O)cs1,-24.6%,
CS(=O)(=O)Nc1cccc(-c2ccc3ncnc(NCCN4CCOCC4)c3c2)c1,-8.45%,
O=C(/C=C/c1ccc(Cl)cc1)NCCSc1ccccc1,-28.5%,
CCN(CC)S(=O)(=O)c1ccc(OC)c(NC(=O)CSc2ccccc2)c1,-21.4%,
Cc1ccc(OCC(O)CNC(=O)c2ccccc2C(=O)O)cc1 (centres undefined),19.5%,
C=CCC(C(=O)OC)(C(=O)OC)c1ccc([N+](=O)[O-])cn1,-11.8%,
O=C(Nc1ccccc1N1CCOCC1)c1ccccc1[N+](=O)[O-],0.526%,
Cc1ccc(S(=O)(=O)CCCS(=O)(=O)c2ccc(C)cc2)cc1,22.6%,
Cn1cc(-c2nc3cnc(Oc4ccccc4)nc3n(Cc3cccs3)c2=O)c2ccccc21,7.6%,
CCc1noc(C)c1C(=O)Nc1nc(-c2cc(C)ccc2C)c(C)s1,-10.5%,
COC(=O)CCSc1cc([N+](=O)[O-])cc2c1c(C1OCCS1)nn2-c1ccccc1 (centres undefined),,12.6 µM (active)
c1ccc2cc(Sc3ncnc4c3oc3ccccc34)ccc2c1,-3.02%,
O=C(NNC(=O)c1cc2cc3ccccc3nc2s1)c1cccc(C(F)(F)F)c1,,inactive
NCCS(=O)O,,inactive
CCc1ccccc1NC(=O)c1nnn(CC(=O)Nc2ccccc2C)c1N,-18.4%,
COc1cc2nc(N3CC=[N+](C(=O)c4ccco4)CC3)nc(N)c2cc1OC,-10%,
C/C(=N/O)[C@@H]1C[C@H](CC(=O)O)C1(C)C,-1.22% [at 11.4 µM],
CC(=O)OC[C@@H]1O[C@H](CCO/N=C\[C@@H](C)[C@H](OCc2ccccc2)C(C)C)C=C[C@@H]1OC(C)=O,-18.8% [at 11.4 µM],
CCn1c(-c2ccc3ncccc3c2)n[nH]c1=S,-1.86%,
Cn1cccc1C(=O)N1CCC2(CC1)CCN(c1ncccn1)CC2,-13.7%,
COc1ccc(CNc2ncncc2-c2ccccc2C(F)(F)F)c(OC)c1,,0.398 µM (active)
CC(C)C[C@H](NC(=O)N1CCCCCC1)C(=O)N[C@H](Cc1cn(C)c2ccccc12)C(=O)N[C@H](Cc1ccccn1)C(=O)O,-13.8%,
Oc1ccc2oc3c(c2c1)CCCC3,-4.04%,
COCC(=O)N1CCC2(CCCN(C(=O)Nc3cccc(C#N)c3)C2)CC1,9.12%,

Compound,"activity, negative = inhibition",AC50
C[C@H](NC(=O)Cn1cncn1)c1ccccc1,9.25%,
Cn1c(SC2=CS(=O)(=O)c3ccccc32)nc2ccccc21,1.48%,
COc1ccc(C(=O)NCc2cn3ccccc3n2)cc1,1.48%,
COc1ccc(CCN=CC2=C(O)CC(C)(C)CC2=O)cc1,-0.143%,
O=C(O)c1ccccc1OP(=O)(O)O,5.46% [at 25.6 µM],
CC(C)CN1CCC2(CC1)CCN(C(=O)c1cccc(F)c1)CC2,,5.01 µM (active)
CN(Cc1ccco1)c1ncnc2ccc(-c3ccccc3C#N)cc12,,15.8 µM (active)
CNc1nc(-c2ccccc2OC)nc2ccccc12,,20 µM (active)
Cc1nc(NC(=O)c2ccccc2)sc1-c1csc(Nc2ccc(Cl)cc2)n1,-21.7%,
N[C@@H](Cc1cccc([N+](=O)[O-])c1)C(=O)O,1.07% [at 11.4 µM],
O=C(CSCc1c(Cl)cccc1Cl)NCc1cccnc1,,15.8 µM (active)
O=C(O)Cc1cc2ccccc2nc1C(=O)O,18.6%,
CCCOc1ccc(C(=O)NNC(=S)NC(=O)CC)cc1,-9.37%,
O=C(Oc1ccc2c(c1)CN(Cc1ccccc1)CO2)c1ccccc1,,0.501 µM (active)
Cn1cccc1C(=O)N1CCC2(CC1)CN(C(c1ccccc1)c1ccccc1)C2,,3.16 µM (active)
CCc1ccc(C(=O)COC(=O)C(Cc2ccccc2)NC(=O)C2CCC(C)CC2)cc1 (centres undefined),0.801%,
CC(C)CCN1CC(C(=O)N2CCN(c3ccc(F)cc3)CC2)CC1=O (centres undefined),-1.61%,
Cc1ccc(C)c(OCCCC(C)(C)C(=O)O)c1,1.86% [at 25.6 µM],
CC(C)=NO[C@@H](C)c1cc(-c2c(C)cc(C)cc2C)no1,-6.21% [at 11.4 µM],
C[C@H](O/N=C1/[C@H]2O[C@@H]2[C@@H](O)[C@H]2[C@H]1CCn1c(=O)n(-c3ccccc3)c(=O)n12)c1cn([C@H]2COC[C@H]2O)nn1,-1.7% [at 11.4 µM],
CSCCC(NC=C1C(=O)OC(C)(C)OC1=O)C(=O)O (centres undefined),-5.1%,
COc1cc(/C=N/O)cc(Br)c1OCc1cccc(Cl)c1,-27.4%,
CCCCCN1CC(O)=C(c2nc(-c3ccc(Cl)cc3)cs2)C1=N,28.4%,
O=C(N/C(=C\c1cccnc1)C(=O)N1CCOCC1)c1cccc(Br)c1,5.99%,
